For assay [1], the system named is Plasmodium falciparum Sir2 (PF13_0152, Sir2A). Nature of the assay: Plasmodium falciparum Sir2A binding compounds – biochemical, small-molecule microarray, 635 nm fluorescence, primary screen (AID 1098).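 Also: score merges spot fluorescence intensity with its signal-to-noise ratio.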 As to conditions: fluorescence 635 nm, higher = more signal.
The nature of assay [2]: probe aDKK1 binding to arrayed compounds – biochemical, biotinylated probe, 635/667 nm fluorescence, primary screen (AID 1099).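 Also: score merges 667nm spot fluorescence with signal to noise across triplicate slides.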 As to conditions: small-molecule microarray, higher = more signal.
Assay [3] is described as follows: probe aCHRDL2 binding to arrayed compounds – biochemical, biotinylated probe, 635/667 nm fluorescence, primary screen (AID 1100). The note with it: small-molecule microarray, higher = more signal.
Assay [4] can be described thus: change in splice reporter luminescence, either direction, cell-based, HEK293, spliceosome inhibition project, primary screen (AID 1101).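 Also: HEK293 cells carrying a splicing-competent luciferase reporter gene; test concentration not given here.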 As to conditions: HEK293 splicing luciferase reporter, 24 h, higher = more signal, called active from +8 up or from −8 down. Background: Reporter assays use an easily measured gene product as a stand-in for the process of interest.

The target in assay [5] is Fibroblast growth factor 10 (Homo sapiens) (UniProt O15520). The experiment in a line: compounds binding fibroblast growth factor 10 – biochemical, small-molecule microarray, 635 nm fluorescence, primary screen (AID 1102). The note with it: FGF10 binding, fluorescence 635 nm, higher = more signal.
The test system of assay [6] is glycogen synthase kinase-3 (GSK3A per assay name; protocol says GSK3B). Nature of the assay: compounds binding glycogen synthase kinase-3 – biochemical, small-molecule microarray, 635 nm fluorescence, GSK3A, primary screen (AID 1103). Also: the record names both GSK3A and GSK3B. As to conditions: fluorescence 635 nm, higher = more signal.
In assay [7] the target is Epidermal growth factor receptor (Homo sapiens) (UniProt P00533). Nature of the assay: compounds binding epidermal growth factor receptor – biochemical, small-molecule microarray, 635 nm fluorescence, primary screen (AID 1104).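 Also: score merges 667 nm emission intensity with spot signal to noise over triplicate slides.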 The note with it: EGFR binding, higher = more signal.
Assay [8] addresses Follistatin-related protein 3 (Homo sapiens) (UniProt O95633). The experiment in a line: compounds binding follistatin-related protein 3 – biochemical, small-molecule microarray, 635 nm fluorescence, primary screen (AID 1105).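 Also: score merges emission near 667 nm and signal to noise per printed spot across three slides.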 The note with it: FSTL3 binding, higher = more signal.
Assay [9] deals with Dickkopf-related protein 1 (Homo sapiens) (UniProt O94907). Nature of the assay: small molecules binding DKK1 protein – biochemical, small-molecule microarray, 635 nm fluorescence scan, primary screen (AID 1106).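 Also: score merges emission near 667 nm with signal to noise over three replicate slides.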 The note with it: higher = more signal.
In assay [10] the test system is Inhibin beta A chain (activin A). The experiment in a line: small molecules binding activin A – biochemical, small-molecule microarray, 635 nm fluorescence scan, primary screen (AID 1107).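 Also: mouse activin A protein probed at 4.33 µg/mL on printed slides; score merges bound-protein fluorescence near 667 nm with spot signal-to-noise.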 The note with it: INHBA, higher = more signal.
The subject of assay [11] is Human papillomavirus type 1a protein E7 (residues 44-93). Nature of the assay: small molecules binding HPV E7 44-93 – biochemical, small-molecule microarray, residues 44-93, 635 nm fluorescence, primary screen (AID 1108).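 Also: E7 fragment applied at 1 µg/mL in TBST for 1 h at 4 C; score combines spot fluorescence with its signal to noise ratio.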 The note with it: fluorescence 635 nm, higher = more signal.
Assay [12] in a line: hepatitis C replication reporter changes, two-sided – Huh7 cells, luciferase reporter, HCV replication inhibitor project, primary screen (AID 1109).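 Also: huh7 hepatoma cells harbouring a luciferase neomycin HCV replicon reporter; luciferase luminescence as measure of HCV replicon replication; test concentration not given here.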 As to conditions: Huh7 HCV replicon luciferase reporter, 48 h; higher = more signal.
Assay [13] concerns the target Left-right determination factor 2 (Homo sapiens) (UniProt O00292). Nature of the assay: small molecules binding LEFTY2 protein – biochemical, small-molecule microarray, 635 nm fluorescence scan, primary screen (AID 1110). As to conditions: higher = more signal.
The target in assay [14] is Calmodulin-1 (Homo sapiens) (UniProt P0DP23). The experiment in a line: small molecules binding calmodulin-1 with EGTA – biochemical, small-molecule microarray, Cy5-labelled CALM1, profiling panel (AID 1111).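 Also: labelled calmodulin applied in Tris saline Tween buffer holding calcium plus EGTA and DTT.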 The note with it: Cy5-CALM1 binding fluorescence, higher = more signal.
Assay [15] shares this target. The experiment in a line: small molecules binding Ca-loaded calmodulin-1 – biochemical, small-molecule microarray, Cy5-labelled CALM1, plus calcium, artefact control for SMM control-protein annotation, profiling panel (AID 1112).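 Also: score merges spot fluorescence with signal to noise from triplicate slides.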 As to conditions: Cy5-CALM1 binding fluorescence, higher = more signal.
Assay [16] can be described thus: probe aWnt5a binding to arrayed compounds – biochemical, biotinylated probe, 635/667 nm fluorescence, primary screen (AID 1113).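 Also: score merges 667 nm fluorescence intensity with signal-to-noise per printed feature.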 As to conditions: small-molecule microarray, higher = more signal.
The nature of assay [17]: probe aShh binding to arrayed compounds – biochemical, biotinylated probe, 635/667 nm fluorescence, primary screen (AID 1114).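 Also: probe is biotin-labelled aShh protein from a stem cell growth factor screen; measures binding of labelled protein to compounds printed on the slide; score merges feature fluorescence at 667 nm with signal-to-noise.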 The note with it: small-molecule microarray, higher = more signal.
The nature of assay [18]: probe aNog binding to arrayed compounds – biochemical, biotinylated probe, 635/667 nm fluorescence, primary screen (AID 1115).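 Also: probe is biotinylated aNog protein used at 0.15 µg/mL for 1 h at 4 C; z-score combines 667 nm fluorescence of each spot with its signal to noise.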 The note with it: small-molecule microarray, higher = more signal.
For assay [19], the target named is Torsin-1A-interacting protein 1 (Homo sapiens) (UniProt Q5JTV8). Nature of the assay: compound microarray binding of lysate hLAP1 – cell lysate, small-molecule microarray, COS7 lysate, 635/667 nm fluorescence, primary screen (AID 1116). The note with it: 635 nm fluorescence, higher = more signal.
In assay [20] the target is Alpha-bungarotoxin (Bungarus multicinctus) (UniProt P60615). The experiment in a line: compounds binding labelled alpha-BTX control protein – biochemical, small-molecule microarray, Alexa647 label, 635/667 nm fluorescence, artefact control for SMM control protein annotation, profiling panel (AID 1117). The note with it: alpha-BTX-A647 binding fluorescence, higher = more signal.

Calls of active or inactive are those of the source.

Sequence of Fibroblast growth factor 10 (Homo sapiens) (O15520 whole entry, looked up): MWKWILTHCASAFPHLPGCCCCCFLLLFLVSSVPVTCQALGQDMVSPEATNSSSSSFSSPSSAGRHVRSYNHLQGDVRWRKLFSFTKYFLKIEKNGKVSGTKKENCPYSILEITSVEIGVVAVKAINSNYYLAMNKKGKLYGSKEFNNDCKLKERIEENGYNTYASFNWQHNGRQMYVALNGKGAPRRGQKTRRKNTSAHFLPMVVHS
Sequence of Torsin-1A-interacting protein 1 (Homo sapiens) (Q5JTV8 whole entry, looked up): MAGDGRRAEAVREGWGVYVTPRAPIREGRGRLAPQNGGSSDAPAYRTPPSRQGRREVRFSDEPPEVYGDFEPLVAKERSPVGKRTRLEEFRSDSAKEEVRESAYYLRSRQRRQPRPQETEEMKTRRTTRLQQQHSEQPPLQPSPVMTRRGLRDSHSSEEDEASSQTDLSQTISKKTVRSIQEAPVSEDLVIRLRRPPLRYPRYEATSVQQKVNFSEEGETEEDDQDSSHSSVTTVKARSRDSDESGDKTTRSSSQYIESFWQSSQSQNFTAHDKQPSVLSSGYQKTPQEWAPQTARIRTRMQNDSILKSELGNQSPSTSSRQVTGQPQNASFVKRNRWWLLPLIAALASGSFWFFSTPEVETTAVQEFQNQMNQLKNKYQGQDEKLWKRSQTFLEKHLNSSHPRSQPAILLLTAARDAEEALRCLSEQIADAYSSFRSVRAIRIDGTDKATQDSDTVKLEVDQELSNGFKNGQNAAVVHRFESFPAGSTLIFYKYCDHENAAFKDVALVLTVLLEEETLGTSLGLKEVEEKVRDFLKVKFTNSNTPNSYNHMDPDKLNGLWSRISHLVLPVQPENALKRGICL
Sequence of Alpha-bungarotoxin (Bungarus multicinctus) (P60615 whole entry, looked up): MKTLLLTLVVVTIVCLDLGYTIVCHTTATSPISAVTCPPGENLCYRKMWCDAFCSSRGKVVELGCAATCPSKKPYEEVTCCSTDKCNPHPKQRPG
Sequence of Left-right determination factor 2 (Homo sapiens) (O00292 whole entry, looked up): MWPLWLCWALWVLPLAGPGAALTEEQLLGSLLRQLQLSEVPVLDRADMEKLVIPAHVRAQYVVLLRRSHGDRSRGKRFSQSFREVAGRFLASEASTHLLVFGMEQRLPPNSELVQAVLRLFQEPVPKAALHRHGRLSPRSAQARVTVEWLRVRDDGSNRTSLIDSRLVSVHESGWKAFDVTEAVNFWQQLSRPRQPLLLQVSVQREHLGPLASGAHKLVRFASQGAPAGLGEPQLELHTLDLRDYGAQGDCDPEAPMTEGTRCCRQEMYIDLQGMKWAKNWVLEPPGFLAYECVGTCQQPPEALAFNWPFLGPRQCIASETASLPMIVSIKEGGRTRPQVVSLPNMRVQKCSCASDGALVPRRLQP
Sequence of Follistatin-related protein 3 (Homo sapiens) (O95633 whole entry, looked up): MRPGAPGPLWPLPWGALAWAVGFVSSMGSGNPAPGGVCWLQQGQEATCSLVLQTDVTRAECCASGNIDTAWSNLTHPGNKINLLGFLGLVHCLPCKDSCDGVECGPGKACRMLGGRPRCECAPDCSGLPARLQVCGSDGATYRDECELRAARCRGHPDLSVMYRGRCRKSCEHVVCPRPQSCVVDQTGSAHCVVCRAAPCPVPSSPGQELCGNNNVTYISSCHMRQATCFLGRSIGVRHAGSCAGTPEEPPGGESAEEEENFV
Sequence of Epidermal growth factor receptor (Homo sapiens) (P00533 whole entry, looked up): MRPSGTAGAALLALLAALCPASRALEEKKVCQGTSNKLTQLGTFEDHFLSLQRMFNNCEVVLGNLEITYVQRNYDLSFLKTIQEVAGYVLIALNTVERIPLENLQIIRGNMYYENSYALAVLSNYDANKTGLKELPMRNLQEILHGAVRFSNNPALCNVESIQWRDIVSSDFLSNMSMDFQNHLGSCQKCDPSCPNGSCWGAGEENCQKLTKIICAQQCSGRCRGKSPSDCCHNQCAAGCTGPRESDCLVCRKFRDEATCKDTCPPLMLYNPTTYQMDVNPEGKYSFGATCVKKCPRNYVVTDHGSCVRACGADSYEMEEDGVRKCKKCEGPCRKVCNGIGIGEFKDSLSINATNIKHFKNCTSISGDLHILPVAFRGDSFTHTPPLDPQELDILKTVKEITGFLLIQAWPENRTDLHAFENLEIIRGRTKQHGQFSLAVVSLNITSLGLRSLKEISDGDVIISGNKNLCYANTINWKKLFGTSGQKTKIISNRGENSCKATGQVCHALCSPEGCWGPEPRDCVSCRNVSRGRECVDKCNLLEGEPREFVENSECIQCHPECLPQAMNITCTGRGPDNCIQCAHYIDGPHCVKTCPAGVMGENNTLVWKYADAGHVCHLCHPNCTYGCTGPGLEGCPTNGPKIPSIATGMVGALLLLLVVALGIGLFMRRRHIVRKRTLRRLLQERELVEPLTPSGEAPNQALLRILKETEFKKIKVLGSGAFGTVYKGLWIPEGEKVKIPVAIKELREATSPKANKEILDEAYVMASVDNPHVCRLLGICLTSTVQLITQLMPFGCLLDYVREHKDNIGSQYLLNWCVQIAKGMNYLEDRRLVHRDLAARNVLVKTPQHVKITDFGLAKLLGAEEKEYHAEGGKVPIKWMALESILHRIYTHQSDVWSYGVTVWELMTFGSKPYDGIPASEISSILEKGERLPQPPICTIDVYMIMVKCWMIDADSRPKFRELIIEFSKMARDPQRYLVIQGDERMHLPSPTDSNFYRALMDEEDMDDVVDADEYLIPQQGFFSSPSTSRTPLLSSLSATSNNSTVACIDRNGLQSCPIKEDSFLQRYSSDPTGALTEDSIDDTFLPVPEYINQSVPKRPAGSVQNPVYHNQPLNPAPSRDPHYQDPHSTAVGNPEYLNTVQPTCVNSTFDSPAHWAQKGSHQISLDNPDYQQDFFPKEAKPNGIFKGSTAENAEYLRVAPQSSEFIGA
Sequence of Dickkopf-related protein 1 (Homo sapiens) (O94907 whole entry, looked up): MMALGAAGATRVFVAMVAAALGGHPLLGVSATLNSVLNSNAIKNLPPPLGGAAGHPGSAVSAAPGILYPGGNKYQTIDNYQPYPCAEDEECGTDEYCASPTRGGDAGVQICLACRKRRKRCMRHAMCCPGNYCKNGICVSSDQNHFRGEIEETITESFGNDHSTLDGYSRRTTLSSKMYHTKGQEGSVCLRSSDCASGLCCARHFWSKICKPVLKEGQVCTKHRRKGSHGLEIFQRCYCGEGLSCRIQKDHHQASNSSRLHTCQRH

For the compound `CN1C(=O)C2C=CC(C(O)c3cc(C(F)(F)F)cc(C(F)(F)F)c3)N(NC(=O)OC(C)(C)C)C2C1=O` (stereo not given), the composite z-score in [1] stood at 0.733; in assay [2] it was 0.781; in assay [3], 1.05; in [5], 0.959; in assay [6], 1.3; in [7] it was 0.497. For the same compound, the composite z-score in assay [8] was 1.32; in assay [9], -0.868; in assay [10], 0.279; in assay [11], 1.38; in assay [13], 0.106; in assay [14], 2.45. Further, the composite z-score in assay [15] is 0.666; in [16], -0.0607; in assay [17], -0.0626; in [18], 2.04; in [19] it was 1.48; in assay [20] it was 1.23. Besides, the z-score in assay [4] is -0.149 (inactive); in [12], -1.24.

Consider `COc1ccc([Si](C)(C)[C@H]2[C@H](CC(=O)N3CCC[C@H]3CO)O[C@@]3(C(=O)N(Cc4ccc(N5CCC5=O)cc4)c4ccccc43)[C@@H]2C)cc1`, for which the composite z-score in assay [1] is 1.49; in [2], -0.248; in assay [3], -0.567; in assay [5], 1.34; in assay [6] it was 1.29; in assay [7], 0.838. The composite z-score in [8] was 1.41; in assay [9] it was 0.774; in assay [10], -0.525; in assay [11] it was 1.13; in [13], 0.794; in assay [14], 0.865. The composite z-score in assay [15] was 0.0623; in assay [16] it was -0.0735; in [17], -0.0709; in [18], -0.484; in [19], 1.53; in assay [20], 1.79. The z-score in assay [4] was -0.805 (inactive); in [12], -1.88.

For `CC(=O)NCCCC[C@@H]1NC(=O)[C@H]2C[C@@H](C(=O)NCCCCCNC(=O)CS)[C@@H](c3cccc(OCCO)c3)N2C1=O`, the composite z-score was 1.52 in assay [1]; -0.136 in assay [2]; 0.441 in [3]; 0.349 in assay [5]; 0.552 in assay [6]; 0.39 in assay [7]. The composite z-score in assay [8] was determined as 0.397; in assay [9], 0.607; in assay [10], 0.469; in assay [11], 0.0676; in assay [13], 0.0794; in assay [14] it was 0.232. The composite z-score was 0.202 in [15]; -0.157 in assay [16]; -0.147 in assay [17]; -0.158 in assay [18]; 0.868 in [19]; 0.389 in assay [20]. In addition, the z-score is -0.293 (inactive) in [4] and 0.217 in assay [12].

On to `COc1cc(NN2C(C(O)c3cc(OC)c(OC)c(OC)c3)C=CC3C(=O)N(c4ccccc4)C(=O)C32)cc(OC)c1OC` (stereo not given), for which the composite z-score was found to be 0.815 in [1]; 0.981 in [2]; 0.561 in [3]; 1.26 in assay [5]; 1.3 in assay [6]; 0.165 in assay [7]. Also, the composite z-score in [8] was 1.1; in [9], 0.101; in [10], 0.759; in [11] it was 1.41; in assay [13], 0.307; in assay [14] it was 2.02. The composite z-score in assay [15] is 0.986; in [16] it was 0.145; in assay [17], -0.0193; in [18], 0.756; in assay [19], 1.56; in assay [20] it was 2.35. In addition, the figures for the z-score in assay [4] and in assay [12] were 0.269 (inactive) and -1.54, respectively.

As to `CN(C)CCCNC(=O)[C@@H]1c2ccccc2C(=O)N(C2CCCCC2)[C@H]1c1ccc(CO)cc1`, the composite z-score in assay [1] is 1.37; in assay [2], 0.229; in [3], 0.11; in assay [5] it was 1.43; in [6], 1.32; in assay [7], 0.758. Moreover, the composite z-score in assay [8] was determined as 1.53; in assay [9], 1.15; in [10], 0.106; in [11] it was 1.44; in assay [13], 1.17; in [14], 1.41. For the same compound, the composite z-score in assay [15] was -0.179; in assay [16] it was -0.0459; in assay [17], 0.191; in assay [18], -0.312; in assay [19] it was 0.87; in assay [20], 0.233. For the same compound, the z-score in [4] was 1.39 (inactive); in assay [12] it was -2.43.

`COC(=O)[C@@]1(Cc2ccccc2)[C@H]2c3cc(C(=O)N4CCCC4)n(CCSCCO)c3C[C@H]2CN1C(=O)c1ccccc1`: the composite z-score in assay [1] was 0.809; in [2] it was 1.25; in assay [3], 1.2; in assay [5], 0.283; in [6], 0.954; in [7] it was -0.0631. Moreover, the composite z-score in [8] is 0.414; in assay [9], -0.78; in assay [10] it was 0.964; in assay [11] it was 1.45; in assay [13], -0.491; in assay [14] it was 2.26. Moreover, the composite z-score turned out to be 1.29 in assay [15]; 0.145 in [16]; 0.417 in assay [17]; 2.24 in assay [18]; 2.04 in assay [19]; 0.606 in [20]. The figures for the z-score in [4] and in [12] were -0.393 (inactive) and -1.12, respectively.

Source of the values: PubChem BioAssay.
